Records with an inconclusive call do not appear. Calls of active or inactive are those of the source. Cut-off read from the data, not from the text of the source, unless noted: active = percent of DMSO control GFP below about 86%; inactive = the rest, inconclusive results apart.
What was measured:
[1] = rapamycin-like changes in RPL19A-GFP expression – cell-based, S. cerevisiae, multiplex flow cytometry, primary screen (AID 1862);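 note: lower values mimic rapamycin by blocking the RPL19A rise seen in DMSO cells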; details: S. cerevisiae RPL19A-GFP strain, flow cytometry fluorescence, 3 h; at 10 µM; stronger effect = lower value
[2] = TOR pathway GLN3 branch reporter MEP2-GFP changes – S. cerevisiae, multiplex flow cytometry, primary screen (AID 1867;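 active = GFP response, as percent of the DMSO control, above the screen-wide mean plus 3 SD, about 139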;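 note: median GFP channel fluorescence of barcode-gated MEP2-GFP cells measured by flow cytometry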); details: S. cerevisiae MEP2-GFP strain, 3 h, at 10 µM, stronger effect = higher value, 100% means same as DMSO wells
[3] = TOR pathway RTG branch CIT2 reporter changes – S. cerevisiae, GFP fusion, multiplex flow cytometry, primary screen (AID 1870;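 active = percent response above a set limit, the screen-wide mean plus 3 SD, cut at about 130% in these data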;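 note: barcoded CIT2-GFP strain pooled with four other GFP strains with rapamycin as positive control; median GFP fluorescence per well over plate mean of DMSO wells so 100% = DMSO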); details: S. cerevisiae CIT2-GFP expression, 3 h, at 10 µM, stronger effect = higher value
[4] = TOR pathway LAP4-GFP level changes – S. cerevisiae, multiplex flow cytometry, primary screen (AID 1873;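 active = GFP signal, as percent of the solvent control, above the screen mean plus 3 SD, about 149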); details: S. cerevisiae LAP4-GFP expression, 3 h, at 10 µM, stronger effect = higher value
[5] = yeast AGP1-GFP level changes, GLN3 branch – cell-based, multiplex flow cytometry, S. cerevisiae, primary screen (AID 1887;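 active = GFP signal above the screen-wide mean plus 3 SD, that is over about 124.5% of the solvent control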;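 note: AGP1-GFP fusion strain of S. cerevisiae within a five-strain barcoded multiplex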); details: 3 h, at 10 µM, stronger effect = higher value
[6] = reduced mouse 2C T cell binding to pMHC/ICAM-1 vesicles – MLPCN validation set, flow cytometry, LFA-1/ICAM-1 modulator project, pilot screen (AID 2523;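 active = response below a set limit, under 55% cells CD8-positive and vesicle-bound, and CD8 cells' 90th-percentile brightness under 279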;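 for vesicle binding response: mean PE anti-B7-1 fluorescence of CD8+ cells relative to row control; 100% = QL9-loaded vesicles with DMSO vehicle in the same plate row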); details: 2C mouse CD8+ T cells, at 7 µM, stronger effect = lower value; double positive events: measured here: CD8+/vesicle+ event percentage
[7] = molecular target: Integrin beta-1 (Homo sapiens) + Integrin alpha-4 (Homo sapiens) (UniProt P13612+P05556); assay: alpha4beta1 integrin LIBS antibody binding reduction – U937 cells, HUTS-21 mAb, flow cytometry, validation set, VLA-4 allosteric modulator project, pilot screen (AID 2674;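 active = inhibition above 50%, about 3 SD of the validation set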;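 note: antibody binding induced by the VLA-4 ligand LDV present at three times its Kd; 0% = LDV ligand with antibody and no compound and 100% = antibody without LDV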); details: HUTS-21 LIBS mAb binding, at 6.7 µM, stronger effect = higher value, binding induced by LDV ligand
[8] = calorie-restriction mimetic ROS inhibitors, yeast – validation compound set, pilot screen (AID 2706;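 active = superoxide response below 65% of plate, a cut near 3 SD across the whole screen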;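 note: yeast exposed to compound for one week at 30 degrees C before staining; 100% = mean of all compound wells on the same plate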); details: S. cerevisiae aging, superoxide DHE fluorescence; at 10 µM, stronger effect = lower value
[9] = molecular target: Beta-adrenergic receptor kinase 1 (Homo sapiens) (UniProt P25098); assay: GRK2 binders displacing RNA aptamer, biochemical, validation, human GRK2, bead flow cytometry (AID 488806;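 active = aptamer binding inhibition above 30%, about 3 SD of noise from non-fluorescent compounds; inactive = inhibition at or below 30%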); details: bead-bound GRK2, FAM-aptamer displacement, at 10 µM, stronger effect = higher value
[10] = molecular target: AP-2 complex subunit beta (Homo sapiens) (UniProt P63010); assay: beta-arrestin/AP2 interaction blockers – biochemical, validation set, GST-AP2 beads, flow cytometry, pilot screen (AID 504541;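 active = inhibition above 54%, about 3 SD of non-fluorescent compounds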;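 note: AP2 carries R879A mutation and is captured from E. coli lysate; bead-bound FITC arrestin peptide fluorescence measuring arrestin peptide binding to AP2; 0% = DMSO wells and 100% = excess unlabeled arrestin peptide control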); details: FITC arrestin peptide, at 10 µM, stronger effect = higher value, AP2 beta2 appendage fragment, R879A mutant
[11] = cytosolic pH regulators acting via V-ATPase – S. cerevisiae, pHLuorin, HTS validation (AID 504600; in the data active = response above about 15%;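 note: plate controls were DMSO for no effect and reference compound for full effect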); details: V-ATPase proton transport, at 10 µM, stronger effect = higher value
[12] = tested on: anti-desmoglein-3 scFv antibody binding to human DSG3; assay: blockers of pathogenic pemphigus antibody–desmoglein-3 binding – biochemical, validation compound set, bead-based, flow cytometry, pilot screen (AID 588368;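 active = binding below the plate cutoff, the plate median minus 3 SD, with a reading above zero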;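 note: signal is the median channel fluorescence of bead-bound GFP antibody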); details: Protein G beads, DSG3-Fc, scFv-GFP binding, at 10 µM, stronger effect = lower value
[13] = Nile Red efflux blockade in pump-expressing yeast – validation compound set, multiplex, phenotypic, pilot screen (AID 588506;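 active = efflux inhibition above 0.42, the validation set average plus 4 SD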;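 note: Nile Red retained in cells so higher fluorescence means more efflux inhibition; 0 = negative control wells and 1 = enniatin B 25 µM full block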); details: S. cerevisiae pump-expressing triplex, Nile Red efflux flow cytometry; at 10 µM; stronger effect = higher value; the pumps come from Candida albicans
[14] = molecular target: ATP-binding cassette sub-family B member 6 (Homo sapiens) (UniProt Q9NP58); assay: blockers of ABCB6-driven porphyrin uptake – K562-ABCB6 cells, flow cytometry, validation set, pilot screen (AID 588550;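 active = inhibition above the screen-wide mean plus 3 SD, about 51%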;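 note: 0% = DMSO wells and 100% = benzethonium chloride 70 µM positive control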); details: K562-ABCB6 porphyrin accumulation, 1 h, at 10 µM, stronger effect = higher value
[15] = AML differentiation inducers, ER-HoxA9 marrow cells – cell-based, GFP/MAC1 double positive, flow cytometry, validation set, primary screen (AID 588685;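 active = differentiation response of at least 50%, scaled between solvent and reference control, from cells with both markers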;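 note: compound exposure lasts four days before antibody staining and flow analysis; 0% = DMSO wells and 100% = 5 µM fulvestrant positive control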); details: stronger effect = higher value, normalized: vehicle 0, fulvestrant 100

ATP-binding cassette sub-family B member 6 (Homo sapiens), sequence (Q9NP58 whole entry, looked up): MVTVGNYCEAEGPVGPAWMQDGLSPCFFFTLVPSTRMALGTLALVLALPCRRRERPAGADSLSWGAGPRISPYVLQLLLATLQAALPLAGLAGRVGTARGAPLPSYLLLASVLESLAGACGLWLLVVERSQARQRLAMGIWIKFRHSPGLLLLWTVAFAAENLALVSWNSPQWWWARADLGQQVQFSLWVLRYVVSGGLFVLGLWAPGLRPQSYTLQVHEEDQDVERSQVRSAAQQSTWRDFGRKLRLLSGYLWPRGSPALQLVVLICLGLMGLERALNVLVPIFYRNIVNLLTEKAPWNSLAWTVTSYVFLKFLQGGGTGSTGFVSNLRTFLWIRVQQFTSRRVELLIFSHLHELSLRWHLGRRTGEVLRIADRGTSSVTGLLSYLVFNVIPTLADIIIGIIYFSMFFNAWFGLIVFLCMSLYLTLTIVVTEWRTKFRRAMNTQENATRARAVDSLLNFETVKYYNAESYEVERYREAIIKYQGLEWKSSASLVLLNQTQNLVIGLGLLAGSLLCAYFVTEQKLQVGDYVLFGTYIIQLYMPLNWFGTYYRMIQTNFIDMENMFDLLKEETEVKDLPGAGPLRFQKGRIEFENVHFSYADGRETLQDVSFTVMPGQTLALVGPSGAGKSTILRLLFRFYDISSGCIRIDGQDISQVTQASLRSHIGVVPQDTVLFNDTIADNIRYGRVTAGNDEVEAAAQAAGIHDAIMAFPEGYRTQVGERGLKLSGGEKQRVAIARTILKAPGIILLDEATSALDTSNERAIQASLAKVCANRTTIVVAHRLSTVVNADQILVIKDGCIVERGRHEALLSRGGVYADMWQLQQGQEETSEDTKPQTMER
Integrin beta-1 (Homo sapiens) + Integrin alpha-4 (Homo sapiens), sequence (P05556 whole entry, looked up): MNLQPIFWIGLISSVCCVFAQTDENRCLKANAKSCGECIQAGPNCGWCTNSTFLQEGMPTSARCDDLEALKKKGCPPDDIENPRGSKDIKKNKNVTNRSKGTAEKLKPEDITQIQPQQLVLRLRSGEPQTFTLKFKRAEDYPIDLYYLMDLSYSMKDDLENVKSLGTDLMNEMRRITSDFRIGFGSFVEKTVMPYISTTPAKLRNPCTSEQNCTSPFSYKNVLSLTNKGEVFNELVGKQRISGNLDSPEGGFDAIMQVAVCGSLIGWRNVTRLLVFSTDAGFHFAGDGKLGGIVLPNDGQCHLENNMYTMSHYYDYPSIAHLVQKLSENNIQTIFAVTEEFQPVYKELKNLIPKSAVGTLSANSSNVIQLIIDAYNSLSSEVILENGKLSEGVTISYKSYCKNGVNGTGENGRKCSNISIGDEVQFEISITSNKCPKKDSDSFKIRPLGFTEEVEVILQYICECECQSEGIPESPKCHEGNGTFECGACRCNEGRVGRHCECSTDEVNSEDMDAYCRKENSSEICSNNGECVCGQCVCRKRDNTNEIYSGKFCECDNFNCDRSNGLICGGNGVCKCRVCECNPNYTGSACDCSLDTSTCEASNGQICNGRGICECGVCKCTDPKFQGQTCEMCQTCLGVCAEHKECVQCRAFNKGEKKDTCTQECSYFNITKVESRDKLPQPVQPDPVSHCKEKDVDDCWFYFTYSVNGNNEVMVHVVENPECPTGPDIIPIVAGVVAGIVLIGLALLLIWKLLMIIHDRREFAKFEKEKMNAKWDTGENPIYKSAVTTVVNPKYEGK
Integrin beta-1 (Homo sapiens) + Integrin alpha-4 (Homo sapiens), sequence (P13612 whole entry, looked up): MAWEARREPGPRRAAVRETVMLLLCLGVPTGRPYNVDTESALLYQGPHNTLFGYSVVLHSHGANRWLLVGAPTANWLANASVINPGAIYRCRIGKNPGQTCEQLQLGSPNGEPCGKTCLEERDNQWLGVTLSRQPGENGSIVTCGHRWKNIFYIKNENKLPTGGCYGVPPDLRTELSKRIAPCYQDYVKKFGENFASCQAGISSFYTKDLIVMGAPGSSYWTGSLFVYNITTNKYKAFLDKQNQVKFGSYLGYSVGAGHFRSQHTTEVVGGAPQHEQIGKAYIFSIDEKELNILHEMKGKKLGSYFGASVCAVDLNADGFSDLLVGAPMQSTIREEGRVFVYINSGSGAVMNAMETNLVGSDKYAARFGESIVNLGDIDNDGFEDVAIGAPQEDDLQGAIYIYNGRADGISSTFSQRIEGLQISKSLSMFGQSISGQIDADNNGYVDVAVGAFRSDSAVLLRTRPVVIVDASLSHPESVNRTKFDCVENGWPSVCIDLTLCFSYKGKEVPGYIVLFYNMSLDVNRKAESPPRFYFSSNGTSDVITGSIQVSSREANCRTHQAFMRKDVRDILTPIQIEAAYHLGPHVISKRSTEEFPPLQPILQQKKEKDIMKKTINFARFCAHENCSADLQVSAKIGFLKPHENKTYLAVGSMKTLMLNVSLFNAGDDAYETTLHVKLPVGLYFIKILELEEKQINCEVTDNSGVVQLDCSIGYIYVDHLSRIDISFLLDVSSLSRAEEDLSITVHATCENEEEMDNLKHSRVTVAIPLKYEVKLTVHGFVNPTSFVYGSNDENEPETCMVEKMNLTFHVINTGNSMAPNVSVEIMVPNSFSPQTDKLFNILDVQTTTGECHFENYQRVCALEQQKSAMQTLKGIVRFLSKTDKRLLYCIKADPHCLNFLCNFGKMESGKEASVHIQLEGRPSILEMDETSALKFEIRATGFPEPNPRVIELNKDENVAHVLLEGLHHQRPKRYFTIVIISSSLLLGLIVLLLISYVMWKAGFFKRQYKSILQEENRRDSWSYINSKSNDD
Beta-adrenergic receptor kinase 1 (Homo sapiens), sequence (P25098 whole entry, looked up): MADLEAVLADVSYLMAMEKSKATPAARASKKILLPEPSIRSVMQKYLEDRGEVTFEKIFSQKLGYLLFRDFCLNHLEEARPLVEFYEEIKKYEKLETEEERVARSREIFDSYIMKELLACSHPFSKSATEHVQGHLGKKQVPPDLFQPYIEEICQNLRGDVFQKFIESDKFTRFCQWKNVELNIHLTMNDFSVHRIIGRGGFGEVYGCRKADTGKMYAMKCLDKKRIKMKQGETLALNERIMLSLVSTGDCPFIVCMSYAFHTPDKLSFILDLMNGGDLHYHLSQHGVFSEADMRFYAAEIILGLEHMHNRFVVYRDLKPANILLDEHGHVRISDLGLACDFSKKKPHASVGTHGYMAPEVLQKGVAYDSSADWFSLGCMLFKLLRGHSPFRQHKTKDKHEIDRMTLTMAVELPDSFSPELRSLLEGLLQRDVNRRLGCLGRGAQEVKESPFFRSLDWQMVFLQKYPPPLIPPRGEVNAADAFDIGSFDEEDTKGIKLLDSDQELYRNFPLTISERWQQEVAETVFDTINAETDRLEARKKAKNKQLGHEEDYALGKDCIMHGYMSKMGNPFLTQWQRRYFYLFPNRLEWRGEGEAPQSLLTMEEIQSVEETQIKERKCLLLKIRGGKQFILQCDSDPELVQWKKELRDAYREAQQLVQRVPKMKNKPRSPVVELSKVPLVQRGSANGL
AP-2 complex subunit beta (Homo sapiens), sequence (P63010 whole entry, looked up, the tested form may be a part, one chain of several): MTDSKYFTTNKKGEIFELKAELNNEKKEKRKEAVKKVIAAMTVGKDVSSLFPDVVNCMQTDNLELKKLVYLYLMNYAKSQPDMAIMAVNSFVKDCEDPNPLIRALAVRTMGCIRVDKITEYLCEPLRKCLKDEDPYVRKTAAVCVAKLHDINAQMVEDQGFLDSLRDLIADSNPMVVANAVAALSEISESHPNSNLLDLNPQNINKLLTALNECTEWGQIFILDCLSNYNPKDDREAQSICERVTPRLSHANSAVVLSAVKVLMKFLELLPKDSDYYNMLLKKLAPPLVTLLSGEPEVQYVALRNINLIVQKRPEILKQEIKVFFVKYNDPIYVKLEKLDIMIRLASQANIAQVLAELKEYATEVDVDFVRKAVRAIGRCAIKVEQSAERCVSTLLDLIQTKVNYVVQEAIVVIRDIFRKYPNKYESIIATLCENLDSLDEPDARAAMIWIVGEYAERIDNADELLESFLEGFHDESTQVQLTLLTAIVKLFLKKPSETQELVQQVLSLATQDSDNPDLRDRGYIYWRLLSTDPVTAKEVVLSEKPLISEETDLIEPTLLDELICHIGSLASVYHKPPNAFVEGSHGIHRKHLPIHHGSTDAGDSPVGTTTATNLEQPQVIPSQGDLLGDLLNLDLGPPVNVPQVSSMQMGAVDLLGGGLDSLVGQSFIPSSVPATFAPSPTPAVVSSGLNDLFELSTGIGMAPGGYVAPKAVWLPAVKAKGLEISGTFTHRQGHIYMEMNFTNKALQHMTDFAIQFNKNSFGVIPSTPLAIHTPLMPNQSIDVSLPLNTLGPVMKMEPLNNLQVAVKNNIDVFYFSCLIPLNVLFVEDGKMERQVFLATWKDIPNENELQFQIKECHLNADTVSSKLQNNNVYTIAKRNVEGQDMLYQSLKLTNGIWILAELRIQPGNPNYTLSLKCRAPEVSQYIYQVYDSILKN

CC1(C)NC(C(=O)O)Cc2c1[nH]c1ccccc21 (stereo not given)
62.5%: double positive events [6]
inactive: percent of DMSO control GFP [1] 112% | GFP response vs DMSO [2] 106% | percent response of DMSO control [3] 109% | GFP response vs DMSO [4] 98.4% | GFP response, % of DMSO [5] 105% | vesicle binding response [6] 175% | inhibition [7] 5.36% | superoxide response (% of plate) [8] 97.5% | aptamer binding inhibition [9] 1% | inhibition [10] 14.4% | response [11] -1.17% | binding (% of control) [12] 112% | efflux inhibition (fraction of control) [13] 0.1 | inhibition [14] 8% | differentiation response [15] -16.4%

CC(C)NC(=O)C1(c2ccccc2)CCOCC1
inactive: percent of DMSO control GFP [1] 100% | GFP response vs DMSO [2] 95.9% | percent response of DMSO control [3] 104% | GFP response vs DMSO [4] 99.4% | GFP response, % of DMSO [5] 99.3% | vesicle binding response [6] 191% | inhibition [7] -51.5% | superoxide response (% of plate) [8] 99.3% | aptamer binding inhibition [9] 4% | inhibition [10] 3.27% | response [11] 0.02% | binding (% of control) [12] 98.2% | efflux inhibition (fraction of control) [13] -0.01 | inhibition [14] 4% | differentiation response [15] -0.2%
62.2%: double positive events [6]

C[C@]12CC[C@H]3C(=CCc4cc(O)ccc43)[C@@H]1CCC2=O
59.4%: double positive events [6]
inactive: percent of DMSO control GFP [1] 101% | GFP response vs DMSO [2] 94.8% | percent response of DMSO control [3] 90% | GFP response vs DMSO [4] 110% | GFP response, % of DMSO [5] 92.1% | vesicle binding response [6] 172% | inhibition [7] 7.22% | superoxide response (% of plate) [8] 102% | aptamer binding inhibition [9] 7% | inhibition [10] 2.28% | response [11] -1.47% | binding (% of control) [12] 103% | efflux inhibition (fraction of control) [13] 0.25 | inhibition [14] 4% | differentiation response [15] 1.41%

COc1ccc2c(c1)c(CC(=O)O)c(C)n2C(=O)c1ccc(Cl)cc1
50%: double positive events [6]
inactive: percent of DMSO control GFP [1] 105% | GFP response vs DMSO [2] 96.9% | percent response of DMSO control [3] 109% | GFP response vs DMSO [4] 101% | GFP response, % of DMSO [5] 92.5% | vesicle binding response [6] 173% | inhibition [7] -25.4% | superoxide response (% of plate) [8] 109% | aptamer binding inhibition [9] 1% | inhibition [10] -6.1% | response [11] 9.1% | binding (% of control) [12] 102% | efflux inhibition (fraction of control) [13] -0.01 | inhibition [14] 10% | differentiation response [15] -13.1%

CCc1cc2c(=O)c(-c3nc4ccccc4n3C)coc2c(CN2CCN(C)CC2)c1O
49.7%: double positive events [6]
inactive: percent of DMSO control GFP [1] 107% | GFP response vs DMSO [2] 107% | percent response of DMSO control [3] 110% | GFP response vs DMSO [4] 101% | GFP response, % of DMSO [5] 100% | vesicle binding response [6] 149% | inhibition [7] 17.5% | superoxide response (% of plate) [8] 105% | aptamer binding inhibition [9] 2% | inhibition [10] 2.16% | response [11] 4.87% | binding (% of control) [12] 102% | efflux inhibition (fraction of control) [13] -0.54 | inhibition [14] 7% | differentiation response [15] -0.2%

O=C1N=c2ccccc2=C1c1[nH]c(=S)[nH]c1O
56.8%: double positive events [6]
inactive: percent of DMSO control GFP [1] 98.8% | GFP response vs DMSO [2] 96.9% | percent response of DMSO control [3] 106% | GFP response vs DMSO [4] 81.3% | GFP response, % of DMSO [5] 99.6% | vesicle binding response [6] 181% | inhibition [7] 2.56% | superoxide response (% of plate) [8] 98.7% | aptamer binding inhibition [9] -2% | inhibition [10] 2.65% | response [11] 3.63% | binding (% of control) [12] 98% | efflux inhibition (fraction of control) [13] -0.12 | inhibition [14] 8% | differentiation response [15] -19.6%

Cc1ncc([N+](=O)[O-])n1CC(C)O (stereo not given)
inactive: percent of DMSO control GFP [1] 101% | GFP response vs DMSO [2] 103% | percent response of DMSO control [3] 103% | GFP response vs DMSO [4] 99.4% | GFP response, % of DMSO [5] 97.3% | vesicle binding response [6] 149% | inhibition [7] 8.15% | superoxide response (% of plate) [8] 100% | aptamer binding inhibition [9] 9% | inhibition [10] -6.78% | response [11] -2.48% | binding (% of control) [12] 100% | efflux inhibition (fraction of control) [13] 0.14 | inhibition [14] 8% | differentiation response [15] -9.89%
52.2%: double positive events [6]

CC(C)(C)c1csc(N/N=C/c2cccnc2)n1
inactive: percent of DMSO control GFP [1] 99% | GFP response vs DMSO [2] 106% | percent response of DMSO control [3] 95.9% | GFP response vs DMSO [4] 107% | GFP response, % of DMSO [5] 87.4% | vesicle binding response [6] 163% | inhibition [7] 17.5% | superoxide response (% of plate) [8] 96% | aptamer binding inhibition [9] 5% | inhibition [10] 5.38% | response [11] 1.92% | binding (% of control) [12] 99.3% | efflux inhibition (fraction of control) [13] -0.12 | inhibition [14] 7% | differentiation response [15] 4.64%
53.8%: double positive events [6]

COc1ccc(C2N3CC4(C)CN2CC(C)(C3)C4)cc1OC (stereo not given)
52.7%: double positive events [6]
inactive: percent of DMSO control GFP [1] 103% | GFP response vs DMSO [2] 99.9% | percent response of DMSO control [3] 107% | GFP response vs DMSO [4] 87.3% | GFP response, % of DMSO [5] 107% | vesicle binding response [6] 177% | inhibition [7] -0.24% | superoxide response (% of plate) [8] 96.9% | aptamer binding inhibition [9] 1% | inhibition [10] 9.79% | response [11] 2.37% | binding (% of control) [12] 99% | efflux inhibition (fraction of control) [13] -0.09 | inhibition [14] 6% | differentiation response [15] -13.1%

Cn1c2c(c(=O)[nH]c1=O)C(c1ccc(O)cc1)C1=C(N2)c2ccccc2C1=O (stereo not given)
inactive: percent of DMSO control GFP [1] 99% | GFP response vs DMSO [2] 97.9% | percent response of DMSO control [3] 101% | GFP response vs DMSO [4] 87.3% | GFP response, % of DMSO [5] 94.6% | vesicle binding response [6] 228% | inhibition [7] -3.04% | superoxide response (% of plate) [8] 92.2% | aptamer binding inhibition [9] -2% | inhibition [10] 8.12% | response [11] -0.45% | binding (% of control) [12] 96.9% | efflux inhibition (fraction of control) [13] -0.01 | inhibition [14] 9% | differentiation response [15] 11.1%
62.7%: double positive events [6]

Reference: PubChem BioAssay
